Compound activity: PubChem BioAssay, Sanford-Burnham Center for Chemical Genomics
Artemis endo inh = inhibitors of human Artemis endonuclease activity; inhibition, % at 10 µM; 30,000 compounds, 0.78% hits; AID 686954; Q96SD1; recombinant Artemis, quenched FAM hairpin cleavage fluorescence;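 active = at 10 µM dose, at least 30% inhibition, measured as corrected fluorescence normalized to stimulator and neutral control wells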
Target sequence (Q96SD1 whole entry, looked up): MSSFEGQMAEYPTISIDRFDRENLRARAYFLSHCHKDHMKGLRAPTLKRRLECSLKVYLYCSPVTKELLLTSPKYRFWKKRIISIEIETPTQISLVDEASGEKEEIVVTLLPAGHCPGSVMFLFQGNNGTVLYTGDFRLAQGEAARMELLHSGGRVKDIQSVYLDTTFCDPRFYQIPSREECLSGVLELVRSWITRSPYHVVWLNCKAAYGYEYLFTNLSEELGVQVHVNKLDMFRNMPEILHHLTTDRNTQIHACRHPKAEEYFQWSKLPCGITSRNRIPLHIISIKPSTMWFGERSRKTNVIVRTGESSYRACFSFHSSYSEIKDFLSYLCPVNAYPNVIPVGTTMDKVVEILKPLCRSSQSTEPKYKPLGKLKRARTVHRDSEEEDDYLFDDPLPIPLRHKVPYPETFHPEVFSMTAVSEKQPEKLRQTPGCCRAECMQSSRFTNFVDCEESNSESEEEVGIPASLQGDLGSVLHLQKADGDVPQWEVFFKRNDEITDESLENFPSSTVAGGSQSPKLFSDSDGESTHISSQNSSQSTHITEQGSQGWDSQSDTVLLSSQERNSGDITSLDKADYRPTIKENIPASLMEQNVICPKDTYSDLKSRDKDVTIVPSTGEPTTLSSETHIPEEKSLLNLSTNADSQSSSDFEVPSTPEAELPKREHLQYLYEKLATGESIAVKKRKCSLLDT
* = called active by the depositor. Many of the other results were omitted from the sample, so hits are more common in it than they were.

SMILES | Artemis endo inh
Cc1c(Cl)c([N+](=O)[O-])nn1CC(=O)NC(C)C1CC2CCC1C2 (stereo not drawn) | -1
CC1=C(C#N)CCC(=O)N1Cc1ccc(C)cc1 | 2
COc1ccc(O)c(/C=N/NC(=O)CSc2nnc(C)n2-c2ccccc2)c1 | 0
CCc1ccc(/C=C/C(=O)c2c(C)cc(C)[nH]c2=O)cc1 | 2
COc1ccc(Nc2nc(Nc3ccc(OC)cc3)nc(SC3=NCCS3)n2)cc1 | 79*
Clc1ccc(CNc2nnnn2-c2ccccc2)c(Cl)c1 | -9
Cc1ccccc1Nc1cc2ccccc2c(=O)[nH]1 | 31*
O=C(Nc1nc(-c2cccs2)c(-c2ccccc2)s1)c1ccco1 | 11
Cc1cccc(NC(=O)c2ccc3ccccc3n2)c1C | -2
CCN(CC)c1cc(CS(=O)c2ccccc2)nc(-c2ccccc2)n1 (stereo not drawn) | -2
CC(=O)c1cccc(NC(=O)COc2ccc(S(=O)(=O)N3CCCCC3)cc2)c1 | 3
CNS(=O)(=O)c1cnccc1N1CCN(c2cccc(C(F)(F)F)c2)CC1 | -2
C=CCn1c(NCc2ccc(N(C)C)cc2)nc2ccccc21 | -7
COc1cccc(N=Nc2c(N)[nH]n3c(=O)cc(-c4ccccc4)nc23)c1 | 36*
N#CC1=C(N)Oc2n[nH]c(-c3ccc(F)cc3)c2C1c1ccncc1 (stereo not drawn) | 1
O=C(CSc1nnc(-c2ccccc2)n1Cc1ccco1)NCc1ccc2c(c1)OCO2 | -4
NNC(=O)Cn1c(SCc2ccccc2)nc2ccccc21 | 0
Cc1nc(C)c(C(=O)Nc2ccccc2)s1 | -4
CCCc1sc(N)nc1-c1ccc(C)cc1 | 9
Nc1[nH]n2c(=O)c3c(nc2c1N=Nc1ccc(Cl)cc1)CCCC3 | 30*
Clc1ccc(-c2ccc(/C=N/Nc3cc(N4CCOCC4)nc(N4CCOCC4)n3)o2)cc1 | -1
Fc1ccc(C2=Nn3c(nnc3-c3n[nH]c4c3CCC4)SC2)cc1 | 5
Cc1cccc(NC(=O)c2sc3nc4c(c(-c5cccs5)c3c2N)CN(C)CC4)c1 | 40*
CCOC(=O)C1=C(O)CSC1=Nc1ccccc1 | -2
O=C(Nc1cccc(NC(=O)c2ccccc2[N+](=O)[O-])n1)c1ccccc1[N+](=O)[O-] | 8
SMILES | Artemis endo inh
c1ccc(-c2nnc3sc(-c4csc5c4CCCC5)nn23)cc1 | 32*
CC(C)(C)Nc1nc(NN)nc(NC(C)(C)C)n1 | 43*
O=C1CCCN1c1ccc(S(=O)(=O)Oc2cccc(Cl)c2)cc1[N+](=O)[O-] | -4
O=c1cc(O)n(-c2ccc(Cl)cc2)c(=S)[nH]1 | 0
COc1ccc([N+](=O)[O-])cc1COc1cc(C)cc2oc(=O)cc(-c3ccccc3)c12 | 2
Cn1c(SCC(=O)OC2CCCCC2)nnc1-c1ccco1 | -6
O=C1C2CC=C(Cl)CC2C(=O)N1CN(Cc1ccco1)CN1C(=O)C2CC=C(Cl)CC2C1=O (stereo not drawn) | -3
CSc1nc2ccccc2n1CC(=O)Nc1cc(C(F)(F)F)ccc1N1CCOCC1 | -5
CCCN(CC1CC1)c1nc(N)c2c(N)nc(OC)cc2c1C#N | 49*
O=C1CC(c2ccco2)Cc2nc(Nc3nc(-c4ccccc4)c4ccccc4n3)ncc21 (stereo not drawn) | 34*
c1ccc(CSc2nnc(-c3sccc3-n3cccc3)o2)cc1 | 6
O=C1c2ccccc2C(=O)c2c1oc(C(F)(F)F)c2C(=O)c1ccccc1 | 42*
COc1ccc(-c2nc3c(c(=O)n(C)c(=O)n3C)n2CC2CC(c3ccccc3)=NO2)cc1OC (stereo not drawn) | -2
CC1=NOC(=O)/C1=C\c1ccc(-c2cccc(Cl)c2)o1 | 28
Cc1ccc(Nc2nnc(SCC(=O)NCc3ccco3)s2)cc1 | 3
Cc1ccc(N(CC(=O)N/N=C/c2cccs2)S(C)(=O)=O)cc1Cl | -5
CCOC(=O)N1CCN(Cc2nc(N)nc(Nc3ccc(Oc4ccccc4)cc3)n2)CC1 | 39*
Oc1ccccc1-c1nc(N2CCN(Cc3ccccc3)CC2)c2ccccc2n1 | 13
NC(=O)c1cc2cc(Br)ccc2oc1=NCc1ccccc1 | 1
CCOc1ccc2[nH]c(=O)c(C(c3nnnn3Cc3ccco3)N3CCCC(C)C3)cc2c1 (stereo not drawn) | 12
CCn1c(=O)c(C(=O)Nc2nc3ccccc3[nH]2)c(O)c2ccccc21 | 50*
COc1ccc(C2CC(=O)C=C(NCCC(C)C)C2)cc1 (stereo not drawn) | 2
COc1c(Cl)cc(Cl)cc1C(=O)n1nc(C)cc1C | -5
S=C(Nc1ccccc1)Nc1cc(Cl)ccc1Oc1ccccc1 | 11
CCOC(=O)N1CCC(NC(=O)c2cc(C(=O)Nc3ccc(OC)c(OC)c3)ccc2CO)CC1 | -9
SMILES | Artemis endo inh
O=C(c1ccccc1F)N(Cc1ccc2c(c1)OCO2)Cc1cc2cc3c(cc2n2nnnc12)OCO3 | 16
c1ccc2c(SCc3cn4cccnc4n3)ncnc2c1 | -5
O=S(=O)(c1ccc(N2CCN(CCO)CC2)nc1)N1CCCCC1 | -6
Cc1cc(C)nc(N(C#N)Cc2cccc3ccccc23)n1 | 10
CSc1nc2ccccc2cc1/C=C(\C#N)c1cccc(Cl)c1 | -4
Cc1csc(Nc2ccccc2C(F)(F)F)n1 | -3
CC1CCc2nc(NC(=O)CN3CCN(c4ccccc4)CC3)sc2C1 (stereo not drawn) | 5
O=C(c1ccccc1)c1nn(-c2ccc(Cl)cc2)c(=O)cc1C(F)(F)F | 1
COc1cccc(/C=N/n2c(-c3cccs3)n[nH]c2=S)c1 | 9
O=C(Cn1cnc2c(cnn2-c2ccc(F)cc2)c1=O)NCC1CCCO1 (stereo not drawn) | 33*
CCNC(=O)Cn1cc(C#N)c2ccccc21 | 1
Cc1ccc(NCN2C(=O)c3ccccc3C2=O)c(C)c1 | -9
Cc1[nH]n2c(=O)c3c(nc2c1-c1ccc(Cl)cc1)CCC3 | 8
COC(=O)C1=C(C)N(CCc2ccc(OC)c(OC)c2)C(=O)/C1=C\N(C)C | -5
COc1ccccc1N1CCN(c2nnc(-c3ccc(F)cc3)c3ccccc23)CC1 | 3
c1cncc(-c2nnc3sc(C4CCCCC4)nn23)c1 | 2
c1ccc2c(N3CCCCCC3)nc(-c3ccncc3)nc2c1 | 2
CCN(CC)C(=O)C(=O)N/N=C/c1cccs1 | 53*
C(=N\N1CCN(C2c3ccccc3-c3ccccc32)CC1)/c1ccccn1 | 32*
Cc1cccc(N/C(=N\S(=O)(=O)c2ccccc2)C(F)(F)F)c1 | -4
N#Cc1cc2c(nc1SC1CCCCC1O)CCCC2 (stereo not drawn) | 4
Cc1noc(C)c1CSc1nc2ccccc2c(=O)n1-c1ccccc1 | 0
Cc1ccc(C(=O)COC(=O)CCC(=O)Nc2cccc(Cl)c2)cc1[N+](=O)[O-] | -13
O=C(N/N=C/c1ccco1)c1cc(-c2ccc3ccccc3c2)n[nH]1 | 23
CCc1ccc2[nH]c(=O)c(CN(Cc3ccccc3)Cc3nnnn3Cc3ccco3)cc2c1 | 21
Nc1[nH]nc2nc(NCc3ccccc3)c3c(c12)CCN(Cc1ccccc1)C3 | -3
